The supplement of paper PMC10338343
± gives the standard deviation. In all, about 8,200 sequences were measured (“pre-steady-state target cleavage rate”: median about 0.024, highest 2% from about 1.3 on). The full list was thinned out, with the highest values kept by preference.

Test system: MIWI (PIWIL1) piRISC loaded with L1MC piRNA (30 nt)
Assay: pre-steady-state target cleavage rate (min^-1); MIWI and MILI are mouse PIWI proteins and EfPiwi is from a freshwater sponge; tags in brackets are library labels; higher = faster piRNA-guided slicing of the target
Settings: guide: L1MC piRNA 5'p-UAACUAAAUACUAUGCAAGCUGUAGGUCCU
Summary of the method: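 A transcribed, DNA-blocked target RNA library […] was incubated at 33 °C for 0–8 or 0–960 min with 1 nM active affinity-purified piRISC carrying one synthetic guide, in HEPES–potassium acetate buffer with or without 500 nM GTSF1 partner protein. Uncleaved targets were then sequenced and normalised to depth and to weakly complementary targets. Data from three trials were pooled, with k3 capped at 0.0001 min^-1, and a burst-and-steady-state fit yielded the pre-steady-state cleavage rate.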

[1] = auxiliary factor: 500 nM mouse GTSF1
[2] = auxiliary factor: none (no GTSF1)
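Note: 1 nM active piRISC with 0.1 nM target library at 33 °C single turnover.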

Row | Sequence | pre-steady-state target cleavage rate [1] | pre-steady-state target cleavage rate [2]
1 | UGGACCUACAGCUCUGCAUAGUAUUUAGUUA | 1.56 ± 0.11 | 0.0566 ± 0.014
2 | UCGACCUACAGCUUGCAUAGUAUUAUGUAA | 0.228 ± 0.057 | 
3 | UCCUCCUACUGCUUGCAUAGUAUUUAGAUA | 0.185 ± 0.024 | 0.0115 ± 0.002
4 | UGGACCUACAGCUUGCAUAGUAUUUUAGUUA | 1.38 ± 0.079 | 0.0467 ± 0.012
5 | UCGACCUACAGCUUGCUUAGUAUUUAGUUA | 1.66 ± 0.074 | 0.0474 ± 0.01
6 | UGGAGCUAGAGCUUGCAUAGUAUUUAGUUA | 0.707 ± 0.048 | 0.0402 ± 0.0068
7 | UCCUGGAACAGCUUGCAUAGUAUCUAGUUA | 0.508 ± 0.045 | 0.0563 ± 0.011
8 | UGGACCAUCAGCUUGCAUAGUAUUUAGUUA | 1.44 ± 0.056 | 0.101 ± 0.019
9 | UCCUGCUACGCUUGCAUAGUAUUUAGUUA | 1.12 ± 0.08 | 0.0532 ± 0.011
10 | AGGUCCUACAGCUUGCAUAGUAUUUAGAAA | 0.285 ± 0.045 | 0.0132 ± 0.0048
11 | AGGACAUACAGCUUGCAUAGUAUUUAGUUA | 1.32 ± 0.055 | 0.0818 ± 0.012
12 | UGGACCUACAGCUUCCAUAGUAAUUAGUUA | 0.0113 ± 0.0031 | 
13 | UCCUGGUACAGCUUGCAUGGUAUUUAGUUA | 0.891 ± 0.058 | 0.0741 ± 0.018
14 | AGCACCUACAGCAUGCAUAGUAUUUAGUUA | 1.02 ± 0.13 | 0.0663 ± 0.022
15 | AGGACCUACAGCUAGCAUAGUAUUUAGUUA | 1.16 ± 0.061 | 0.0412 ± 0.0085
16 | ACGACCAACAGCUUGCAUAGUAUUUAGUUA | 1.64 ± 0.055 | 0.0972 ± 0.018
17 | UCCUCCUACAGCUCUGCAUAGUAUUUAGUUA | 1.03 ± 0.044 | 0.0182 ± 0.0041
18 | AGGACCUACUGCUUCCAUAGUAUUUAGUUA | 0.069 ± 0.011 | 0.00657 ± 0.0012
19 | UGGACGCUACAGCUUGCAUAGUAUUUAGUUA | 1.15 ± 0.076 | 0.0759 ± 0.013
20 | UCCUGGAACAGCUACCAUAGUAUUUAGUAA | 0.0979 ± 0.017 | 
21 | UCGACCUACAGCUUGCAUAGUAUUUAGCUUA | 0.375 ± 0.05 | 0.0283 ± 0.0087
22 | UCCUCCUACAGCUUGCUAGUAUUUAGUUA | 0.0615 ± 0.017 | 

Row | Sequence | pre-steady-state target cleavage rate [1] | pre-steady-state target cleavage rate [2]
23 | UCCUGCUACAGCUUGCAUAGUCAUUUAGUUA | 0.0744 ± 0.02 | 0.00362 ± 0.0031
24 | UGGACCAACAGCUUGCAUAGUAUUUAGAUA | 0.428 ± 0.022 | 0.0582 ± 0.014
25 | UGGACCUACAGCUAGGAUAGUAUUUAGUUA | 1.39 ± 0.068 | 0.00938 ± 0.0019
26 | UCCUGGAACAGCUUGGUAAGUAUUUAGUUA | 0.00797 ± 0.0031 | 
27 | AGGACCUACAGCUCUGCAUAGUAUUUAGUUA | 1.56 ± 0.1 | 0.0543 ± 0.014
28 | UCCUGGUACAGCUUGCAUAGUUAUUAGUAA | 0.0627 ± 0.017 | 0.00413 ± 0.0036
29 | UCCUGGAACAGCUUGCAUAGUAAUUACAAA | 0.129 ± 0.038 | 
30 | UCCUCCUUCAGCUUGCAAAGUAUUUAGUUA | 1.16 ± 0.041 | 0.0323 ± 0.0072
31 | AGGUGGUACAGCUUGCAUAGUAUUUAGAAA | 0.19 ± 0.044 | 0.00559 ± 0.0016
32 | UCCUCGUACAGCUUGCAUAGUAUUUAGAAA | 0.363 ± 0.029 | 0.00538 ± 0.0021
33 | UCGACGUACAGCUUCCAUAGUAUUUAGUUA | 0.0527 ± 0.011 | 0.00418 ± 0.0013
34 | UGGACCUACAGCUUACAUAGUAUUUAGUUA | 1.53 ± 0.079 | 0.0508 ± 0.0082
35 | UCCUGCUACAGCUUGGUUAGUAUUUACAAA | 0.0104 ± 0.0047 | 
36 | UCCACCUACAGCUUGGAUAGUAUUUAGAUA | 0.319 ± 0.042 | 0.0137 ± 0.0027
37 | UCGACCUUGUGCUUGCAUAGUAUUUAGUUA | 0.871 ± 0.038 | 0.0513 ± 0.0098
38 | UGGACCUACCAGCUUGCAUAGUAUUUAGUUA | 1.25 ± 0.1 | 0.0599 ± 0.013
39 | UGGACCAACUGCUUGCAUAGUAUUUAGUUA | 1.27 ± 0.055 | 0.0655 ± 0.011
40 | UCGUCCUACAGCUUGCAUAGUAUUUAGUAA | 0.82 ± 0.037 | 0.0372 ± 0.0076
41 | UGGACGUACAGCUUGCAUAGUUUUUAGUUA | 0.35 ± 0.015 | 0.0389 ± 0.0097
42 | AGGAUCUACAGCUUGCAUAGUAUUUAGUUA | 1.7 ± 0.059 | 0.105 ± 0.017
43 | AGGAGCUACAGCAUGCAUAGUAUUUAGUUA | 1.37 ± 0.058 | 0.0574 ± 0.01
44 | UCCUGGAUGAGCUUGCAUAGUUUUAAGUUA | 0.0288 ± 0.0084 | 0.00673 ± 0.0032

Row | Sequence | pre-steady-state target cleavage rate [1] | pre-steady-state target cleavage rate [2]
45 | UCCUGGAUGUCGAACCAUAGAAUAUAGUUA |  | < 0.0001
46 | UUGACCUACAGCUUGCAUAGUAUUUAGUUA | 1.16 ± 0.061 | 0.0724 ± 0.012
47 | UCCUCCCUACAGCUUGCAUAGUAUUUAGUUA | 1.09 ± 0.038 | 0.075 ± 0.016
48 | UCGACCUACUCGUUGCAUAGUAUUUACAAA | 0.165 ± 0.025 | 
49 | UCCUGGAUCAGCUAGCAUAGUAUUUUCAAA | 0.0506 ± 0.015 | 
50 | UCGACCUUCAGCUUGCAUAGUAUUUAGAAA | 0.659 ± 0.064 | 0.0103 ± 0.0029
51 | UCCUGGAUGUGCUUGCAUAGUAAUUUGUUA | 0.0171 ± 0.0079 | 0.00536 ± 0.0029
52 | UCCUGGACCAGCUUGCAUAGUAUUUAGUUA | 0.915 ± 0.048 | 0.0367 ± 0.0074
53 | UCCUGCUAGAGCUUGCAUAGUAUUUACAAA | 0.186 ± 0.047 | 
54 | UCCUGGAUGUCCAUGCAUAGUAAUUAGUUA | 0.00537 ± 0.0047 | 
55 | UGGAGCUUCAGCUUGCAUAGUAUUUAGUUA | 1.34 ± 0.048 | 0.0706 ± 0.01
56 | UCGACCUACAGCUUUGCAUAGUAUUUAGUUA | 1.4 ± 0.061 | 0.0371 ± 0.0078
57 | UCCAUCCUACAGCUUGCAUAGUAUUUAGUUA | 0.558 ± 0.029 | 0.0561 ± 0.0096
58 | UCCUGGAUGACUUGCAUAGUAUUUAGUUA | 0.412 ± 0.03 | 0.0206 ± 0.0053
59 | ACCUCCUACAGCUUGCAUAGUAUUUAGAAA | 0.54 ± 0.061 | 0.00602 ± 0.0029
60 | UGCACCUACUGCUUGCAUAGUAUUUAGUUA | 1.16 ± 0.097 | 0.0725 ± 0.014
61 | UCCUGCUACAGCUAGCAUAGUAUUUACAAA | 0.234 ± 0.049 | 
62 | UCCUGGAUGUGCUUGCAUAGUAUAAAGUAA | 0.00523 ± 0.0043 | 
63 | UCCUCCUACAGCUUGCAUACUAUUAAGUUA | 0.147 ± 0.022 | 0.00892 ± 0.0014
64 | AGGACGAACAGCUUGCAUAGUAUUUAGUUA | 1.27 ± 0.045 | 0.084 ± 0.016
65 | UCCUGGUACAGCUUGCAUUGUAUUUAGAAA | 0.0478 ± 0.013 | 
